The results in this text go back to PubChem BioAssay (Tox21).

Several values for one entry are separate records, joined by “and”; a condition that tells them apart may be missing. Identical values can stand only once. Results filed as inconclusive are left out. Where a structure was tested more than once in an assay, its records may differ in their call. Activity calls are given as the source filed them. Unless noted, the call rests on the fitted dose curve.

Experiment [1] in a line: Nuclear factor erythroid 2-related factor 2/antioxidant responsive element (Nrf2/ARE) small molecule agonists: qHTS cell viability counter screen in human keratinocytes (AID 1919968; active means well fitted curve in the direction sought with a large enough effect in the repeat runs; an effect the other way counts as inactive or inconclusive; further: nearly all actives have a fitted effect of over 55% in size; further: potency means the concentration at half of the fitted maximal effect). In short, it runs like this: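 Cells of the KeratinoSens line were plated at 1,500 per well and left for 5 h before compound transfer from DMSO stocks. After a 23 h incubation (37 C, 5% CO2), CellTiter-Fluor was added. Signal was taken as fluorescence intensity 1 h later.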

Experiment [2] can be described thus: Nuclear factor erythroid 2-related factor 2/antioxidant responsive element (Nrf2/ARE) small molecule agonists: luciferase reporter gene qHTS assay in human keratinocytes (AID 1919969). Further: nearly all actives have a fitted effect of over 35% in size. Further: potency means the concentration at half of the fitted maximal effect. In general terms: A reporter such as luciferase makes a cellular process visible.
Experiment [3] concerns the target Gonadotropin-releasing hormone receptor (Homo sapiens) (UniProt P30968). The experiment can be described thus: Human gonadotropin-releasing hormone receptor (GnRHR) small molecule agonists, calcium flux assay in GnRHR-HEK293 cells (AID 1920063). Further: nearly all actives have a fitted effect of over 35% in size. Further: potency means the concentration at half of the fitted maximal effect. In short, it runs like this:
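Compounds dissolved in DMSO are pin-transferred onto dye-loaded GnRHR-HEK293 cells, which were seeded 18 h before at 37 C/5% CO2. Calcium signal is read as fluorescence intensity at 1 s intervals for 3 min.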

The target of experiment [4] is KiSS-1 receptor (Homo sapiens) (UniProt Q969F8). The experiment in a line: Human kisspeptin (KISS1R) small molecule agonists, calcium flux assay in KISS1R-HEK293 cells (AID 1920064; active means well fitted curve in the direction sought with a large enough effect in the repeat runs; an effect the other way counts as inactive or inconclusive). In short, it runs like this:
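Cell line: HEK293, stable human KISS1R. Dye loading 1 h at 37 C after 18 h culture. Read: kinetic fluorescence, 480/540 nm, 3 min at 1 s intervals.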

The nature of experiment [5]: G protein-coupled receptor (GPCR) small molecule agonists, calcium flux assay: HEK293 wild type cell line counter screen (AID 1920065). In short, it runs like this: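 Tox21 10K compounds, 15 concentrations each in triplicate, pin-transferred in DMSO onto dye-loaded cells; kinetic read at 480/540 nm for 3 min, 1 s intervals.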
(In general: Calcium assays in cells follow changes in intracellular calcium, usually with a dye or a luminescent sensor.)

A short description of experiment [6]: p53 small molecule agonists, cell-based qHTS assay with human liver microsomes (AID 1963577). In short, it runs like this:
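p53RE-bla reporter cells were pre-incubated 5 h at 37 C, then treated with compounds plus human liver microsomes (0.5 mg/mL final) and NADPH (0.5 mg/mL final) for 16 h at 37 C. Beta-lactamase activity was read by LiveBLAzer fluorescence after 2 h at room temperature.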
On the technique in general: Quantitative high-throughput screening tests each substance at several concentrations.

Experiment [7] is described as follows: p53 small molecule agonists, cell-based qHTS assay with rat liver microsomes (AID 1963578). In short, it runs like this:
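p53RE-bla cells were exposed to compounds together with rat liver microsomes (0.5 mg/mL final) and NADPH (0.5 mg/mL final) for 16 h at 37 C, then read by LiveBLAzer beta-lactamase fluorescence after 2 h at room temperature.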

A short description of experiment [8]: p53 small molecule agonists, cell-based qHTS assay with human liver microsomes: qHTS cell viability counter screen (AID 1963579). Further: nearly all actives have a fitted effect of over 45% in size. In short, it runs like this: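 p53RE-bla cells (4,000/well) were pre-incubated 5 h at 37 C, then given compounds in DMSO plus human liver microsomes (0.5 mg/mL final) and NADPH (0.5 mg/mL final) for 16 h at 37 C. Viability was read by CellTiter-Glo luminescence.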

Experiment [9] in a line: p53 small molecule agonists, cell-based qHTS assay with rat liver microsomes: qHTS cell viability counter screen (AID 1963580). Further: nearly all actives have a fitted effect of over 45% in size. The procedure, abridged: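 After the beta-lactamase ratio was read, CellTiter-Glo was added to the same wells and luminescence measured at 30 min; cells had been treated 16 h at 37 C with compounds, rat liver microsomes and NADPH (0.5 mg/mL final each).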

A short description of experiment [10]: p53 small molecule agonists, cell-based qHTS assay (AID 1963582; active means well fitted activation curve with a large enough effect in the signal ratio in the repeat runs, not every such curve was filed as active; the % refers to the signal ratio). In short, it runs like this: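 16 h compound exposure (37 C) of p53 response element–bla cells, preceded by 5 h recovery at 37 C/5% CO2; read-out via LiveBLAzer B/G FRET substrate, 2 h RT, fluorescence intensity.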
In experiment [11] the target is 5-hydroxytryptamine receptor 2A (Homo sapiens) (UniProt P28223). The experiment in a line: 5-hydroxytryptamine receptor 2A (HTR2A) small molecule antagonists, cell-based qHTS assay (AID 1963586). Further: nearly all actives have a fitted effect of over 45% in size. The procedure, abridged: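 CHO cells stably expressing human HTR2A were plated for 18 h at 37 C, then loaded with calcium dye for 1 h. Compounds were preincubated 5 min at room temperature before DOI (4 nM solution) was added. Kinetic fluorescence was read for 3 min.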

Experiment [12] shares this target. The experiment in a line: 5-hydroxytryptamine receptor 2A (HTR2A) small molecule agonists, cell-based qHTS assay (AID 1963587). Further: nearly all actives have a fitted effect of over 30% in size. The procedure, abridged: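 CHO cells stably expressing human HTR2A, plated 18 h, loaded with calcium dye 1 h at 37 C. Agonist mode: compounds added and intracellular calcium fluorescence recorded kinetically for 2 min at 1 sec intervals.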

In experiment [13] the target is Muscarinic acetylcholine receptor M1 (Homo sapiens) (UniProt P11229). The experiment can be described thus: Cholinergic receptor muscarinic 1 (CHRM1) small molecule antagonists, cell-based qHTS assay (AID 1963588). Further: nearly all actives have a fitted effect of over 40% in size. In short, it runs like this:
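Compounds were tested at 15 concentrations in three independent runs. Dye-loaded CHRM1-CHO cells were exposed 5 min at room temperature before stimulation by acetylcholine added at 50nM. Intracellular calcium was read kinetically on FDSS for 3 min.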

Experiment [14] shares this target. The experiment in a line: Cholinergic receptor muscarinic 1 (CHRM1) small molecule agonists, cell-based qHTS assay (AID 1963589). Further: nearly all actives have a fitted effect of over 35% in size. The procedure, abridged:
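Homogeneous fluorescence calcium flux, agonist mode. Human M1-expressing CHO cells; compound dosed at 15 concentrations, three independent runs; signal sampled every 1 sec.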

The nature of experiment [15]: cAMP Responsive Elements (CRE) small molecule agonists, cell-based qHTS assay (AID 1963590). Further: potency means the concentration at half of the fitted maximal effect. The procedure, abridged:
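HEK 293T cells stably bearing CRE-bla were plated at 2,000 cells per well and rested 18 h. Compounds, positive controls or DMSO were added for 3 h at 37 C. LiveBLAzer B/G substrate was then loaded for 2 h at room temperature.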

A short description of experiment [16]: cAMP Responsive Elements (CRE) small molecule antagonists, cell-based qHTS assay (AID 1963591; active means well fitted inhibition curve with a large enough effect in the signal ratio in the repeat runs, not every such curve was filed as active; the % refers to the signal ratio). The procedure, abridged:
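First, CRE-bla HEK293T cells settled 18 h at 37 C. Next, compound and 0.25 uM final NKH477 were applied for 3 h. Last, LiveBLAzer B/G substrate was loaded for 2 h at room temperature.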

Experiment [17] addresses Beta-2 adrenergic receptor (Homo sapiens) (UniProt P07550). The experiment can be described thus: Adrenergic beta2 receptor (ADRB2) small molecule antagonists, cell-based qHTS assay (AID 1963592). Further: series mostly up to about 92 µM; nearly all actives have a fitted effect of over 50% in size. In short, it runs like this: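 Assay format: CHO-ADRB2 cells, 18-20hr seeding at 37C/5% CO2, then compound plus 1nM isoproterenol agonist mix for 0.5hr RT. Homogeneous time-resolved fluorescence cAMP detection after 1hr, expressed as 665/615 nm ratio.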

In experiment [18] the target is D(2) dopamine receptor (Homo sapiens) (UniProt P14416). The experiment can be described thus: Dopamine D2 receptor (DRD2) small molecule agonists, cell-based qHTS assay (AID 1963594). Further: nearly all actives have a fitted effect of over 35% in size. The procedure, abridged:
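HEK293 cells stably expressing human DRD2, pre-treated with PDE inhibitor Ro20-1724 (0.1 mM final) and compound 10 min at room temperature, then stimulated with NKH477 (200nM […]) for 30 min. cAMP read by HTRF (665/620 nm).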

Experiment [19] is described as follows: p53 small molecule agonists, cell-based qHTS assay: qHTS cell viability counter screen (AID 1963581). Further: nearly all actives have a fitted effect of over 45% in size. The procedure, abridged: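 ATP content measured by luminescence in HCT-116 p53RE-bla cells treated 16 h at 37 C, same wells as the reporter screen.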
The target of experiment [20] is D(2) dopamine receptor (Homo sapiens) (UniProt P14416). The experiment can be described thus: Dopamine D2 receptor (DRD2) small molecule antagonists, cell-based qHTS assay (AID 1963595; active means well fitted inhibition curve with a large enough effect in the signal ratio in the repeat runs, with a control signal flat; the % refers to the signal ratio; further: potency means the concentration at half of the fitted maximal effect). In short, it runs like this: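 HEK293 cells stably expressing DRD2, preincubated with 0.1 mM Ro20-1724 and compounds 10 min, were stimulated with 200 nM NKH477 plus 12 nM quinpirole for 30 min at room temperature; cAMP measured by HTRF (665/620 nm).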
Sequence of D(2) dopamine receptor (Homo sapiens) (P14416 whole entry, looked up): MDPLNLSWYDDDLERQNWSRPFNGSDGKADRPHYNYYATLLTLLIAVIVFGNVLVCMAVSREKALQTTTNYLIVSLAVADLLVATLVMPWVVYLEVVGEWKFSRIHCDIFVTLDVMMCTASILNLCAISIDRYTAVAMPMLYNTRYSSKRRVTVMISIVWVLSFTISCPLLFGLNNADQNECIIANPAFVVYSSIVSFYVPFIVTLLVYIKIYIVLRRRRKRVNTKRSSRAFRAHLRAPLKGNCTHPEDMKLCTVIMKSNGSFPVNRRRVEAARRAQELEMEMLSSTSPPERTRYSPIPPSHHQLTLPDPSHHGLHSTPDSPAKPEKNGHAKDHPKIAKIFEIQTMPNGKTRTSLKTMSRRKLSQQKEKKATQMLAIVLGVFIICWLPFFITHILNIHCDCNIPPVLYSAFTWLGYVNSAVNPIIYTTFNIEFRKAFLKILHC

Sequence of Muscarinic acetylcholine receptor M1 (Homo sapiens) (P11229 whole entry, looked up): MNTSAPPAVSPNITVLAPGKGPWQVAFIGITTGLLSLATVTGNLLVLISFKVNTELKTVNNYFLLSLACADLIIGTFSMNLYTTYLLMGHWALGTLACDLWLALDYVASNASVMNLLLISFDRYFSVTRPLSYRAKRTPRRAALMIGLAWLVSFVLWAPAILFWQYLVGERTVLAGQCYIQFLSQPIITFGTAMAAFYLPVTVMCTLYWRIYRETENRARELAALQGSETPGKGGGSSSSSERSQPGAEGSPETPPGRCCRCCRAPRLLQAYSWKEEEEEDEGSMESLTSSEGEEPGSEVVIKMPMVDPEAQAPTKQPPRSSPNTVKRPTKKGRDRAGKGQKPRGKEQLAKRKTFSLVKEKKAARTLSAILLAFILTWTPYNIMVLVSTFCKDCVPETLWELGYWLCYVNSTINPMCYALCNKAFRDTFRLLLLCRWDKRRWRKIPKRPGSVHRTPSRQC
Sequence of Beta-2 adrenergic receptor (Homo sapiens) (P07550 whole entry, looked up): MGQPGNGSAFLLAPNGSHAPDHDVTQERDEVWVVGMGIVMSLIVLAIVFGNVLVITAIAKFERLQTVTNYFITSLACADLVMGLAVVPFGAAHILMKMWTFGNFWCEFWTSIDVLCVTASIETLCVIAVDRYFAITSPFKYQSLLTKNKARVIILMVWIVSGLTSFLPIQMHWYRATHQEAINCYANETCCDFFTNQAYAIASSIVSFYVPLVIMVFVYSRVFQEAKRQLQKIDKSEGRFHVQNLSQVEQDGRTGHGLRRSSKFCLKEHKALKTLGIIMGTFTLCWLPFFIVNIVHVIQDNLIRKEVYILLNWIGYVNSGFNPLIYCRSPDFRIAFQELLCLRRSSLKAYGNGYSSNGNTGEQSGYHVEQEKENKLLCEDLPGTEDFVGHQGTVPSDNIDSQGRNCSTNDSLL
Sequence of KiSS-1 receptor (Homo sapiens) (Q969F8 whole entry, looked up): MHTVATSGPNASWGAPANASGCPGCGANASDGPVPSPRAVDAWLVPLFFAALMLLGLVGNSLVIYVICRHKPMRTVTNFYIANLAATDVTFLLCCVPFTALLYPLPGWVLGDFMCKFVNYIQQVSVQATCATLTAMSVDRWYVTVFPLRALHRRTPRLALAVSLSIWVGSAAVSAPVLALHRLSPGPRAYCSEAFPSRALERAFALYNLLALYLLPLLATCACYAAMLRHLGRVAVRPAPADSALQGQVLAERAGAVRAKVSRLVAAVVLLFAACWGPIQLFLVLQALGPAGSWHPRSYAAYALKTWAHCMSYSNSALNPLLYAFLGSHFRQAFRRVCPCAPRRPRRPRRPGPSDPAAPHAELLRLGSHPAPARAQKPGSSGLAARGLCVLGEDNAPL
Sequence of 5-hydroxytryptamine receptor 2A (Homo sapiens) (P28223 whole entry, looked up): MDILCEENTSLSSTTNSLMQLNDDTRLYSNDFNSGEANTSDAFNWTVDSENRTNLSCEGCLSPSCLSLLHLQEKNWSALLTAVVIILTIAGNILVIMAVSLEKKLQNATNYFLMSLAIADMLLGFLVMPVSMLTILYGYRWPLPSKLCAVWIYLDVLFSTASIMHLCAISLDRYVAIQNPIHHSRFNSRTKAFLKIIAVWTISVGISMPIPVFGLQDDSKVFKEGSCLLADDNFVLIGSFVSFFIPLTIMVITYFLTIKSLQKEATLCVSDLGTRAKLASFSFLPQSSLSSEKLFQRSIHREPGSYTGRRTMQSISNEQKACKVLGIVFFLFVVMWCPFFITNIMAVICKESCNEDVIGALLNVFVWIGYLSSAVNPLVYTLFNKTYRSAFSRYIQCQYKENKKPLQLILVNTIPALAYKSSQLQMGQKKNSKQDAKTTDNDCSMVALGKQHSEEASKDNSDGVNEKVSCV
Sequence of Gonadotropin-releasing hormone receptor (Homo sapiens) (P30968 whole entry, looked up): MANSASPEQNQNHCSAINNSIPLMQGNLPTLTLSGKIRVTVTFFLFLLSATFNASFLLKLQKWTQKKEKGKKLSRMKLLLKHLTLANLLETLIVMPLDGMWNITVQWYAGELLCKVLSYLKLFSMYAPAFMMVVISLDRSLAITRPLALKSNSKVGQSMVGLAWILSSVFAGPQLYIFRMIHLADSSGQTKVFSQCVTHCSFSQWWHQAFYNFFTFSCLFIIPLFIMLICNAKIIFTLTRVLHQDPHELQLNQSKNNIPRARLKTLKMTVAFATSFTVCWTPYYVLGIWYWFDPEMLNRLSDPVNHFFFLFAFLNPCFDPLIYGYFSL

With `O=C(O)c1[nH]n(-c2ccc(S(=O)(=O)O)cc2)c(=O)c1N=Nc1ccc(S(=O)(=O)O)cc1`, the Potency in experiment [1] is 24.4 µM (active) and 45.4 µM (active). Also, the Potency entry in [2], in experiment [3], in experiment [4], in experiment [5], in experiment [6] and in experiment [7] was “inactive” each time. The Potency result in experiment [8], in experiment [9], in [10], in [11], in [12] and in experiment [13] was “inactive” each time. In addition, the Potency result in [14], in experiment [15], in experiment [16], in experiment [17] and in experiment [18] was “inactive” in each case.
With `CNC[C@H](O)c1ccc(O)c(O)c1`, the Potency result in experiment [1], in [2], in experiment [4], in experiment [5], in experiment [6] and in experiment [7] was “inactive” in each case. The Potency entry in experiment [8], in experiment [9], in [19], in experiment [10], in [16] and in experiment [18] was “inactive” in each case. Also, the Potency in experiment [3] is 110 nM (active) and 233 nM (active); in [20] it was 13 µM (active).
As to `COCCCN`, the Potency result in experiment [1], in [2], in experiment [3], in experiment [4], in [5] and in experiment [6] was “inactive” each time. Besides, the Potency result in experiment [7], in experiment [8], in experiment [9], in experiment [10], in [11] and in experiment [12] was “inactive” each time. For the same compound, the Potency result in experiment [13], in [14], in [15], in [16], in experiment [18] and in experiment [20] was “inactive” each time.
Turning to `CCc1ccc(CCOc2ccc(CC3SC(=O)NC3=O)cc2)nc1` (stereo not drawn), the Potency result in experiment [1], in [3], in experiment [4], in experiment [5], in experiment [6] and in experiment [7] was “inactive” throughout. Also, the Potency entry in experiment [8], in experiment [9], in experiment [19], in experiment [10], in experiment [17] and in experiment [18] was “inactive” in each case. In addition, the Potency result in experiment [20] is “inactive”. Further, in experiment [2], the Potency is 27.3 µM (active) and inactive.
Turning to `C#C[C@]1(O)CC[C@H]2[C@@H]3CCC4=Cc5oncc5C[C@]4(C)[C@H]3CC[C@@]21C`, the Potency in experiment [1] is 61.1 µM (active) and 23.7 µM (active); in [15] it was 29.8 µM (active). Besides, the Potency result in experiment [2], in experiment [3], in experiment [4], in experiment [5], in experiment [6] and in experiment [7] was “inactive” in each case. Moreover, the Potency result in [8], in experiment [9], in experiment [19], in [17], in experiment [18] and in experiment [20] was “inactive” in each case.
On to `O=C(O)CCCC(=O)O`, for which the Potency result in experiment [1], in experiment [2], in experiment [3], in experiment [4], in [5] and in [6] was “inactive” throughout. Further, the Potency entry in experiment [7], in experiment [8], in [9], in experiment [19], in experiment [11] and in experiment [12] was “inactive” in each case. In addition, the Potency entry in [13], in experiment [14], in experiment [15], in [16], in [18] and in [20] was “inactive” in each case.
As to `COc1ccc(Cl)cc1C(=O)NCCc1ccc(S(=O)(=O)NC(=O)NC2CCCCC2)cc1`, the Potency entry in experiment [1], in experiment [2], in experiment [3], in [4], in experiment [5] and in [6] was “inactive” each time. The Potency result in experiment [7], in experiment [8], in experiment [9], in experiment [19], in [10] and in [17] was “inactive” each time. Further, the Potency entry in experiment [18] and in experiment [20] was “inactive” throughout.
`Cc1ccc2ncccc2c1`: the Potency result in [1], in experiment [2], in experiment [3], in [4], in experiment [5] and in [6] was “inactive” throughout. The Potency entry in [7], in [8], in experiment [9], in [19], in experiment [11] and in [12] was “inactive” in each case. Also, the Potency result in [13], in experiment [14], in experiment [15], in [16], in experiment [17] and in experiment [18] was “inactive” in each case. In addition, the Potency entry in experiment [20] is “inactive”.
In the case of `C=CCc1ccc(O)c(OC)c1`, the Potency result in [1], in experiment [2], in experiment [3], in experiment [4], in experiment [5] and in [6] was “inactive” throughout. The Potency result in experiment [7], in experiment [8], in experiment [9], in experiment [19], in experiment [16] and in experiment [17] was “inactive” throughout. The Potency result in experiment [18] and in experiment [20] was “inactive” in each case.
